Measurements from the supplement of paper PMC9897528.

Test system: Scedosporium aurantiacum CBS 136046
Assay: growth inhibition relative to DMSO control (OD600); higher = more antifungal activity, active = 80 or more; extreme values may be limits of the assay
Conditions: 5 µM; 72 h; 37 °C
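Note: conidia screened in RPMI 1640 medium under 5% CO2, growth read by spectrophotometer, medium with 0.5% DMSO serving as the untreated reference.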

Growth inhibition, inactive:
Nc1ccc2oc(=O)ccc2c1I 8.52%, CCNC(=O)Nc1cn2c(-c3ncc(CC)cn3)cc(-c3cccnc3)cc2n1 0%, CN(C)CCNC(=O)c1cccc2cccnc12 2.13%, O=C(CC1Sc2ncnn2C1=O)Nc1ccc(Br)cc1 (stereo not drawn) 33.4%, Cc1cc(CCOc2c(C)cc(-c3nnn(C)n3)cc2C)on1 3.61%, CN(C)[C@@H]1C(=O)C(C(N)=O)=C(O)[C@@]2(O)C(=O)C3=C(O)c4c(O)c(NC(=O)CN5CCCC5)cc(F)c4C[C@H]3C[C@@H]12 0%, C[C@H]1COc2c(N3CCN(C)CC3)c(F)cc3c(=O)c(C(=O)O)cn1c23 6.31%, C=CCN(C(=O)OCc1ccc([N+](=O)[O-])cc1)C1CCN(CC[C@](C)(CN(C)S(=O)(=O)c2ccccc2)c2ccccc2)CC1 34.9%, NC1C2CC3CC(C2)CC1C3 (stereo not drawn) 23.6%, COc1ccc(SC(=O)N[C@H](CCC(=O)O)C(=O)O)cc1 24.2%, COc1cc(C(C(=O)NC2CCCCC2)N(C(=O)Cc2c[nH]c3ccccc23)c2ccc(C(C)C)cc2)cc(OC)c1OC (stereo not drawn) 6.79%, CC(C)(C)c1cccc(-c2nc3cc(C(=N)N)ccc3[nH]2)c1O 17.4%, CN1CCN(Cc2ccc(-c3cnc4[nH]cc(-c5ccc6[nH]ccc6c5)c4c3)cc2)CC1 54.5%, O=C(Nc1ccc(F)cc1)c1nn(-c2ccccc2)c(=O)cc1Cl 32.8%, CCc1cc(Nc2cc(=O)n(CCN3CCN(C(=O)c4ccccc4)CC3)c(=O)[nH]2)ccc1C 0%, O=C(CP(=O)(O)O)NCCc1cccc(Oc2ccccc2)c1 31.5%, OB1OCc2cc(Cl)ccc21 6.18%, O=C(Nc1ccccc1)N(Cc1cc(Br)ccc1O)c1ccc(F)cc1 40.7%, COc1nc2ccc(Br)cc2cc1[C@@H](c1ccccc1)[C@@](O)(CCN(C)C)c1cccc2ccccc12 43.6%, Cc1ccccc1NC(=O)Nc1cccc([N+](=O)[O-])c1 12.4%, CN(C/C=C/C#CC(C)(C)C)Cc1cccc2ccccc12 23.6%, CCN(CC)S(=O)(=O)c1ccc(Cl)c(C(=O)Nc2sc3c(c2C#N)CCCC3)c1 25.7%, CNc1nc(=O)[nH]cc1F 2.45%, C/C(=N\NC(=O)C1CC1c1ccccc1)c1ccc(NC(=O)c2ccco2)cc1 (stereo not drawn) 1.06%, O=C(Nc1ccc(N2CCN(C(=O)c3ccccc3)CC2)cc1)c1ccc2c(c1)OCO2 16.5%, C=C(C)[C@@H]1CC[C@]2(C(=O)O)CC[C@]3(C)[C@H](CC[C@@H]4[C@@]5(C)CC[C@H](O)C(C)(C)[C@@H]5CC[C@]43C)[C@@H]12 1.06%, O=c1cc(OCc2ccccc2)ccn1Cc1ccccc1 9.92%, COc1ccc(COc2cc3oc(=O)c4cc(C(C)O)ccc4c3cc2OC)cc1 (stereo not drawn) 2.35%, Cc1cccc(C)c1C(=O)Nc1nc(-c2ccccn2)cc2ccccc12 26.2%, Cc1ccc(NC(=O)c2cc(Cl)ccc2O)cc1 4.62%, Cc1[nH]c2ccccc2c1CC(=O)N[C@@H](Cc1ccccc1)C(=O)N(C)c1ccccc1 10.7%, Cc1cc(CCCOc2c(C)cc(-c3noc(C(F)(F)F)n3)cc2C)on1 9.58%, CC1=C(/C=C/C(C)=C/C=C/C(C)=C/C(=O)Nc2ccc(O)cc2)C(C)(C)CCC1 14.5%, Fc1ccc(-n2cc(Cn3c(-c4cccc(F)c4)nc4ccccc43)nn2)cc1 17.9%, CCCC1(C2CC2)c2cc(Cl)ccc2NC(=O)N1C (stereo not drawn) 18.8%, O=C(/C=C\n1cnc(-c2cc(C(F)(F)F)cc(C(F)(F)F)c2)n1)NNc1ccccn1 24.4%, Nc1nc(=O)c(Br)c(-c2ccccc2)[nH]1 0.62%, Cn1c2ccccc2c(=O)c2c(O)cccc21 6.84%
